The results in this text go back to PubChem BioAssay (EPA / NIEHS).

One may read the AC50 as the concentration at which the activity in the assay is half-maximal.

Assay [1] concerns turtle Thyroid Hormone Receptor, alpha (TRa), gene 101949057. Kind of assay: ATG_trTRa_XSP1: Attagene TRANS-FACTORIAL Multi-Species (XSP1) HepG2 Assay for turtle Thyroid Hormone Receptor, alpha (TRa) (AID 2283806). The procedure, abridged: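 After 24 h chemical exposure, reporter transcripts were measured by RT-PCR with fluorescent primer extension, HpaI digestion and capillary electrophoresis. Cells were transiently transfected HepG2 expressing exogenous NR-Gal4 chimeras; medium contained 3 nM 6-alpha-fluorotestosterone; fitted upward relative to DMSO.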

For assay [2], the target named is zebrafish Thyroid Hormone Receptor alpha (TRa), thraa (gene 30670) (UniProt Q98867). Kind of assay: ATG_zfTRa_XSP1: Attagene TRANS-FACTORIAL Multi-Species (XSP1) HepG2 Assay for zebrafish Thyroid Hormone Receptor alpha (TRa) (AID 2283807). A digest of the protocol: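 Reporter transcripts driven by a chimeric zebrafish TRa–Gal4 protein were measured by RT-PCR with fluorescent labelling and capillary electrophoresis. These came from transiently transfected HepG2 cells after 24 h chemical exposure, with 3 nM 6-alpha-fluorotestosterone added; baseline was DMSO.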
Chain of zebrafish Thyroid Hormone Receptor alpha (TRa), thraa (gene 30670) (Q98867 whole entry, looked up, the tested form may be a part): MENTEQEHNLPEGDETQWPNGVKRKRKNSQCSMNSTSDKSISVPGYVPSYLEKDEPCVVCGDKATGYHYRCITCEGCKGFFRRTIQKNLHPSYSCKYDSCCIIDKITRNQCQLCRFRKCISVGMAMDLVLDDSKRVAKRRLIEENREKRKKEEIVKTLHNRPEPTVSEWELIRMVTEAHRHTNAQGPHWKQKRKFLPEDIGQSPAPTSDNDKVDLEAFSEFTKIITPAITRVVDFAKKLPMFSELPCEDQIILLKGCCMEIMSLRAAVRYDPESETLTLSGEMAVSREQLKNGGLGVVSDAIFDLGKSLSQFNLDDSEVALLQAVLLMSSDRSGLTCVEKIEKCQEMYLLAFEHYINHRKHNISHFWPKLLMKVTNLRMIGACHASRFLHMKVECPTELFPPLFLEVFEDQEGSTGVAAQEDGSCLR

Assay [3] relates to turtle Estrogen Receptor (ERa), gene 101933533. Description: ATG_trERa_XSP2: Attagene TRANS-FACTORIAL Multi-Species (XSP2) HepG2 Assay for turtle Estrogen Receptor (ERa) (AID 2283812).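 Further: actives raise reporter signal above DMSO so AC50 reflects agonist activity.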 A digest of the protocol:
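Readout is reporter mRNA quantified by RT-PCR with capillary electrophoresis after 24 h compound exposure, increase relative to DMSO. Uses transiently transfected human HepG2 liver cells carrying a chimeric turtle ERa-Gal4 receptor driving GAL4-UAS reporters.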

For assay [4], the target named is Estrogen receptor beta (Homo sapiens) (UniProt Q92731). Description: ATG_hERb_XSP2: Attagene TRANS-FACTORIAL Multi-Species (XSP2) HepG2 Assay for human Estrogen Receptor (ERb) (AID 2283813).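 Further: actives raise reporter mRNA above DMSO so AC50 reflects agonist induction.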 The procedure, abridged: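 Transient TRANS reporter system in HepG2: after 24 h of chemical, RNA is reverse-transcribed, reporter cDNA amplified, FAM-labelled and sized by capillary electrophoresis. Induction of the human ERb-Gal4 reporter is measured relative to DMSO.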
Chain of Estrogen receptor beta (Homo sapiens) (Q92731 whole entry, looked up, the tested form may be a part): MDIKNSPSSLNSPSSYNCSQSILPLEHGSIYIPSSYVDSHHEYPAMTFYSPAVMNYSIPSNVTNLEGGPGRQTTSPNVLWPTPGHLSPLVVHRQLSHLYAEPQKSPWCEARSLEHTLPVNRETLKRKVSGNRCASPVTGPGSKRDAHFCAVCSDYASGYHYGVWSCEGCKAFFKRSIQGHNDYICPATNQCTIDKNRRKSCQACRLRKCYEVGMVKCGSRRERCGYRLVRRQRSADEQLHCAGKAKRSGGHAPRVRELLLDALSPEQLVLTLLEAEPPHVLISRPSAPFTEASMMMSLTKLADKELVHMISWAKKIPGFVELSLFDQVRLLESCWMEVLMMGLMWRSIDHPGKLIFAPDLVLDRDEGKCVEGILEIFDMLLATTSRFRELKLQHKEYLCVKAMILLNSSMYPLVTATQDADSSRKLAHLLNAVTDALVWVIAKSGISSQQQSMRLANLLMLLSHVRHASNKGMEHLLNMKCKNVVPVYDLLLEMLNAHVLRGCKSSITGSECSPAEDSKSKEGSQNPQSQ

Assay [5] has as its target GAL4 Transcription Factor (Internal Marker), GAL4 (gene 855828) (UniProt P04386). Description: ATG_GAL4_XSP2: Attagene TRANS-FACTORIAL Multi-Species (XSP2) HepG2 Assay for GAL4 Transcription Factor (Internal Marker) (AID 2283814).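 Further: GAL4 reporter mRNA background control in MRTU transfected cells not a receptor target.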 A digest of the protocol: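 Background-control readout: gain-of-signal fitted against DMSO. After 24 h exposure of transfected HepG2 (MRTU, GAL4-UAS reporters; 3 nM 6-alpha-fluorotestosterone, 1.5 nM norgestrel present), transcripts quantified by RT-PCR and capillary electrophoresis fluorescence.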

Assay [6] deals with human Thyroid hormone Receptor alpha (TRa), THRA (gene 7067) (UniProt P10827). Description: ATG_hTRa_XSP1: Attagene TRANS-FACTORIAL Multi-Species (XSP1) HepG2 Assay for human Thyroid hormone Receptor alpha (TRa) (AID 2283805). The method, then: ATG_XSP1_multi-species_TRANS is a cell-based, multiplexed assay created by modifying the existing Attagene TRANS-FACTORIAL system to include a panel of nuclear receptors from some or all the following species: human (Homo sapiens), mouse (Mus musculus), frog (Xenopus laevis), zebrafish (Danio rerio), chicken (Gallus gallus), and turtle (Chrysemys picta). The ECOTOX-FACTORIAL format uses HepG2, a human liver cell line, with measurements taken at 24 hours after chemical dosing in a 24-well plate. Xsp1 included 3 nM 6-alpha-fluorotestosterone to partially stimulate the androgen receptor.ATG_hTRa_XSP1 is one of 29 assay components measured or calculated from the ATG_XSP1_multi-species_TRANS assay. It is designed to make measurements of mRNA induction, a form of inducible reporter, as detected with fluorescence intensity signals by Reverse transcription polymerase chain reaction (RT-PCR) and Capillary electrophoresis technology.The assay endpoint ATG_hTRa_XSP1 was analyzed in the positive analysis fitting direction relative to DMSO as the negative control and baseline of activity. Using a type of inducible reporter, measures of mRNA for gain-of-signal activity can be used to understand the reporter gene at the transcription factor-level as they relate to the gene TR. Furthermore, this assay endpoint can be referred to as a primary readout, because this assay has produced multiple assay endpoints where this one serves a reporter gene function. To generalize the intended target to other relatable targets, this assay endpoint is annotated to the nuclear receptor intended target family, where the subfamily is non-steroidal.
Chain of human Thyroid hormone Receptor alpha (TRa), THRA (gene 7067) (P10827 whole entry, looked up): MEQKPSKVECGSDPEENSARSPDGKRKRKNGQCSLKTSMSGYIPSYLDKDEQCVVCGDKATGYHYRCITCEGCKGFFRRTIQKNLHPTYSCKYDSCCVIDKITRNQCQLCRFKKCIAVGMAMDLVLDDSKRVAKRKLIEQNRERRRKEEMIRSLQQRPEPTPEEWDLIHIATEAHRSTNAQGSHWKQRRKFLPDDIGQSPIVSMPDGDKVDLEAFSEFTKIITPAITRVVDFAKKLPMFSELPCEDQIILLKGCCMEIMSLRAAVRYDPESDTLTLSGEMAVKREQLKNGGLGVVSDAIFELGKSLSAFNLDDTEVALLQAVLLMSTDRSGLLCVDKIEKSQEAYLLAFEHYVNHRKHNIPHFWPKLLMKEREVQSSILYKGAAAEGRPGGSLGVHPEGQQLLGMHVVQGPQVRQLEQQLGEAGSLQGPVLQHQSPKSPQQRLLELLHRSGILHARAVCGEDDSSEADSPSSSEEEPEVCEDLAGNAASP
Human liver HepG2 cells are transiently transfected with multiple reporter transcription units (MRTUs) in 6-well plates using FuGene 6 reagent (Roche; 3 ml FuGene/1 mg DNA). The MRTU constructs are regulated by a cis-regulating element (promoter). […] A major difference between the CIS and TRANS system is that in CIS activities of endogenous TFs are measured, whereas the TRANS assay evaluates changes in activities of exogenous, chimeric NR-Gal4 proteins. […] At the end of 24 hour incubation, total RNA was isolated using TriZol reagent (Invitrogen). The isolated RNA is then reverse-transcribed using oligo(dT) primer and Mo-MLV reverse transcriptase (Invitrogen) with DNAse I (Ambion) treatment for 30 min. […] The fragments were purified using Qiaquick PCR columns (Qiagen), analyzed on an ABI 3130xL genetic analyzer (Applied Biosystems) with peak positions identified by using a set of X-rhodamine (ROX)-labeled MapMarker1000 molecular weight standards (BioVentures). […]

For assay [7], the target named is zebrafish Thyroid Hormone Receptor beta (TRb), thrb (gene 30607) (UniProt Q9PVE4). Kind of assay: ATG_zfTRb_XSP1: Attagene TRANS-FACTORIAL Multi-Species (XSP1) HepG2 Assay for zebrafish Thyroid Hormone Receptor beta (TRb) (AID 2283809). A digest of the protocol: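 HepG2 cells transiently transfected with multiplexed GAL4-UAS reporter units expressing chimeric zebrafish TRb–Gal4. Dosed 24 h with 3 nM 6-alpha-fluorotestosterone present; reporter mRNA measured by RT-PCR, HpaI digestion and capillary electrophoresis; gain of signal versus DMSO.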
Chain of zebrafish Thyroid Hormone Receptor beta (TRb), thrb (gene 30607) (Q9PVE4 whole entry, looked up, the tested form may be a part): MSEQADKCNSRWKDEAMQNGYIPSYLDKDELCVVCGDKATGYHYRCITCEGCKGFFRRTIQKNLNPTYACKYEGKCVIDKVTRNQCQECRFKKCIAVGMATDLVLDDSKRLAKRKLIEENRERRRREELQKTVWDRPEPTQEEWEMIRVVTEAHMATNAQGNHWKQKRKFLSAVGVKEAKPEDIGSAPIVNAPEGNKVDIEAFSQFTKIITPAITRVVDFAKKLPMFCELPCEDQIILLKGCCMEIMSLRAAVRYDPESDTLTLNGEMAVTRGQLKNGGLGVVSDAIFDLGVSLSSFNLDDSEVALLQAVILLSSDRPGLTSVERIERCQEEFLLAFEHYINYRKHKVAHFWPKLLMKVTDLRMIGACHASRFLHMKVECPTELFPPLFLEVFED

A short description of assay [8]: ATG_XTT_Cytotoxicity_XSP1: Cytotoxicity Assessment in the Attagene TRANS-FACTORIAL Multi-Species (XSP1) HepG2 Assay (AID 2283810). The procedure, abridged: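 XTT viability readout taken at 24 hours post-dosing in HepG2 liver cells co-treated with 3 nM 6-alpha-fluorotestosterone. Signal loss relative to DMSO controls reflects cytotoxicity.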
Assay [9] has as its target human Thyroid hormone Receptor beta (TRb), THRB (gene 7068) (UniProt P10828). Kind of assay: ATG_hTRb_XSP1: Attagene TRANS-FACTORIAL Multi-Species (XSP1) HepG2 Assay for human Thyroid hormone Receptor beta (TRb) (AID 2283808). The procedure, abridged: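 Readout is reporter mRNA induction measured by RT-PCR, fluorescent labelling and capillary electrophoresis, fitted upward relative to DMSO. Transiently transfected human HepG2 cells expressing NR-Gal4 chimeras were dosed for 24 h, medium containing 3 nM 6-alpha-fluorotestosterone.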

The nature of assay [10]: ATG_M_06_XSP2: Attagene TRANS-FACTORIAL Multi-Species (XSP2) HepG2 Assay for M06 Transcription Factor (Internal Marker) (AID 2283811).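 Further: hits are increases in signal above the DMSO baseline.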 A digest of the protocol:
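Readout: fluorescent reporter-mRNA peaks by capillary electrophoresis after RT-PCR and HpaI digest, scored upward relative to DMSO. Transfected HepG2, 24 h chemical exposure, with 3 nM 6-alpha-fluorotestosterone and 1.5 nM norgestrel added.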

Molecules are shown by their SMILES. Where “and” joins values, the source holds several entries; their conditions need not be identical. Identical values can stand only once. Results filed as inconclusive are left out. More than one record can exist for a structure, and the calls need not agree. Calls of active or inactive are those of the source. How the source made its calls: active means hit-call score of the fitted dose curve at least 0.9, where 1 is the maximum; inconclusive means response in the unintended direction; inactive means score below 0.9.

Chain of human Thyroid hormone Receptor beta (TRb), THRB (gene 7068) (P10828 whole entry, looked up, the tested form may be a part): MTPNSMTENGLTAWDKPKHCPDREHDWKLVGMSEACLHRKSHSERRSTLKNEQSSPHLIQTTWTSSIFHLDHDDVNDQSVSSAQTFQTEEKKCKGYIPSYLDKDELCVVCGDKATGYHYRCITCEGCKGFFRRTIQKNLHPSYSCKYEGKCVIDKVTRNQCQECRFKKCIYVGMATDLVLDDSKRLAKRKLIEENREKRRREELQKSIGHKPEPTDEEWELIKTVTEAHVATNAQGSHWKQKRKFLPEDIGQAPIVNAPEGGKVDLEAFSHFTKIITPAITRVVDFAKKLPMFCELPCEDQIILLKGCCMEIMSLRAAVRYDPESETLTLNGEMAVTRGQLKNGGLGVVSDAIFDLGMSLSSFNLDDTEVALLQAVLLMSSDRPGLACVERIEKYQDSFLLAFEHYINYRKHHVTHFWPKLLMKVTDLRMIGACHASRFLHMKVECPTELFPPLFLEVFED
Chain of GAL4 Transcription Factor (Internal Marker), GAL4 (gene 855828) (P04386 whole entry, looked up, the tested form may be a part): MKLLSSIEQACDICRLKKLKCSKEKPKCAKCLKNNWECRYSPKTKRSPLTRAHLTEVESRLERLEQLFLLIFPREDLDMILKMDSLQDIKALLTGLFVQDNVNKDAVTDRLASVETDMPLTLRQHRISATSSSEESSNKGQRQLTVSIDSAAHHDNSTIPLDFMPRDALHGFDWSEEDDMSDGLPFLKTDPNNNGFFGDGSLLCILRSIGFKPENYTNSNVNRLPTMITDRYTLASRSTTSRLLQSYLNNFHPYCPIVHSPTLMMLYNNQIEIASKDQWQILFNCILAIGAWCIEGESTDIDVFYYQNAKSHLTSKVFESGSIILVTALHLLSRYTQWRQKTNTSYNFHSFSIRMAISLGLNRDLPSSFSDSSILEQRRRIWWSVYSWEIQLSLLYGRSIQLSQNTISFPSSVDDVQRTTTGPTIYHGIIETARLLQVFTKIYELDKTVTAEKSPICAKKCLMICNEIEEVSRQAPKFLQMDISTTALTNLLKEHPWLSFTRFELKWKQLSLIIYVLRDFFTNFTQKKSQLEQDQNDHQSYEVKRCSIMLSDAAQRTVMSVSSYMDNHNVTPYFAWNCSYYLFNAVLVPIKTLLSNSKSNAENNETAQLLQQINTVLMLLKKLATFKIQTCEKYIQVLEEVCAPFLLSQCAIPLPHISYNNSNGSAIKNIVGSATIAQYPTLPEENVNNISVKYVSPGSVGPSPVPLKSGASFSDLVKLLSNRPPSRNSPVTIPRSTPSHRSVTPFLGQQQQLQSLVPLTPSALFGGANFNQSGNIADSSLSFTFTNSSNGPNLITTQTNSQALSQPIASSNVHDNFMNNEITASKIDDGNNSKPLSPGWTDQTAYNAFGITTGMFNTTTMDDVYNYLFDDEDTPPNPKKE

Regarding `Cc1c(COC(=O)[C@@H]2[C@H](/C=C(\Cl)C(F)(F)F)C2(C)C)cccc1-c1ccccc1`, the compound was called inactive in assay [1], in assay [2], in [4] and in assay [5]. In [3], the AC50 is 38.7 µM (active).

`CSC(=O)c1c(C(F)F)nc(C(F)(F)F)c(C(=O)SC)c1CC(C)C`: the call in assay [6], in assay [7], in assay [8], in assay [3] and in assay [5] was inactive.

Consider `COP(=S)(OC)Oc1ccc([N+](=O)[O-])c(C)c1`, for which the call in assay [6], in assay [1], in assay [2], in assay [9], in assay [7] and in [8] was inactive. For the same compound, in assay [10], the outcome was inactive. Besides, the figures for the half-maximal activity concentration (AC50) in [3] and in assay [4] were 31.9 µM (active) and 47.5 µM (active), respectively.

For the compound `CC1(C)CCC(=Cc2ccc(Cl)cc2)C1(O)Cn1cncn1` (centres undefined), the call in assay [6], in [1], in assay [2], in [9], in assay [7] and in [8] was inactive. Further, the call in [3], in assay [4] and in [5] was inactive.

With `C=C(C)CN(CC)c1c([N+](=O)[O-])cc(C(F)(F)F)cc1[N+](=O)[O-]`, the result in assay [10] and in [4] was inactive. For the same compound, in assay [3], the AC50 is 4.03 µM (active) and 12.5 µM (active).

Take `N#Cc1c[nH]cc1-c1cccc2c1OC(F)(F)O2`: the compound was called inactive in assay [10]. Further, the AC50 in assay [3] is 2.37 µM (active) and 1.02 µM (active).

Take `COP(=S)(OC)SCn1nnc2ccccc2c1=O`: the compound was called inactive in [10], in [3], in [4] and in assay [5]. The AC50 in assay [3] is 16.4 µM (active).

With `CCN(CC)C(=O)C(C)Oc1cccc2ccccc12` (centres undefined), the result in assay [6], in assay [1], in assay [9], in assay [7], in assay [8] and in assay [10] was inactive. The compound was called inactive in assay [4]. For the same compound, in assay [3], the concentration at half-maximal activity (AC50) was 10.5 µM (active).

For `CC(C)NC(=O)N1CC(=O)N(c2cc(Cl)cc(Cl)c2)C1=O`, the result in [1], in assay [9], in [7], in [8], in [10] and in assay [3] was inactive. For the same compound, the result in assay [5] was inactive.

With `CC1(C)C(C=C(Cl)Cl)C1C(=O)OC(C#N)c1cccc(Oc2ccccc2)c1` (centres undefined), the compound was classed as inactive in [1], in assay [9], in assay [7], in assay [10] and in assay [4]. The AC50 in assay [3] was 18 µM (active).
